According to publication PMC12820563, “FoxP3 forms a head-to-head dimer in vivo and stabilizes its multimerization on adjacent microsatellites”:
Whole data set: some 16,000 sequences, median “rpm ratio (pull-down/input)” near 0.94, cut for the highest 2% near 1.7. This is one part of a sample in which the highest values are shown more often than they occur.

Target: T1, MBP-FoxP1dN (Mus musculus, UniProt P58462 326-579)
T1 sequence: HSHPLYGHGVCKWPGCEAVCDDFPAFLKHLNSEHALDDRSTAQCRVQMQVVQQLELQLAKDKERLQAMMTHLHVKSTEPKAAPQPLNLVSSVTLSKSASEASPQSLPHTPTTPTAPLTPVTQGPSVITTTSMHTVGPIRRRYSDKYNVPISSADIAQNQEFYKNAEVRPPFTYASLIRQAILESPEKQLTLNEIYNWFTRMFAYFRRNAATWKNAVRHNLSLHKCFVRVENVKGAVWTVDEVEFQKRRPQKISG
Assay: PD-seq (MBP pull-down with sequencing); 20 mM Tris-HCl pH 7.5, 100 mM NaCl, 1.5 mM MgCl2, 0.4 uM protein, 0.1 uM dsDNA library, 30 min, room temperature, amylose pull-down; high values mean tight binding
Conditions: protein: recombinant; tags: His6-MBP; chain copies: 2; dsDNA, one strand shown
Procedure, shortened: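 In Tris pH 7.5 buffer with NaCl and MgCl2, 0.4 µM His6-MBP-tagged mouse FoxP3 or FoxP1 fragment lacking the N-terminus, from E. coli, met 0.1 µM Klenow-filled double-stranded degenerate DNA library for 30 min at room temperature. Three washes on amylose resin followed capture of the complexes, then proteinase K release of DNA, PCR barcoding and Illumina sequencing. Binding is taken as pooled-replicate reads-per-million enrichment of pull-down relative to input.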

Compared with “GATGATTGTTCTCCCAGCTGATGAATTGGAAGCGTCGAGTAAACAAATTTTCCTAATCTTTCTGTTCAAGCGCCATCTAC”, “GATGATTGTTCTCCCAGCTGATGAATTGAATGGCTCGAGTAAACAAATTTTCCTAATCTTTCTGTTCAAGCGCCATCTAC” is lower in binding signal: 0.893 RPM ratio (pull-down/input) for the first, 0.823 RPM ratio (pull-down/input) for the second.

Compared with “GATGATTGTTCTCCCAGCTGATGAATTGACCGAGTCGAGTAAACAAATTTTCCTAATCTTTCTGTTCAAGCGCCATCTAC”, “GATGATTGTTCTCCCAGCTGATGAATTCCTTCTCTCGAGTAAACAAATTTTCCTAATCTTTCTGTTCAAGCGCCATCTAC” is lower in binding signal: 0.835 RPM ratio (pull-down/input) for the first, 0.736 RPM ratio (pull-down/input) for the second.

Going from “GATGATTGTTCTCCCAGCTGATGAATTATCGTCGTCGAGTAAACAAATTTTCCTAATCTTTCTGTTCAAGCGCCATCTAC” to “GATGATTGTTCTCCCAGCTGATGAATTTCTAGTTTCGAGTAAACAAATTTTCCTAATCTTTCTGTTCAAGCGCCATCTAC”, the binding signal falls from 0.884 RPM ratio (pull-down/input) to 0.858 RPM ratio (pull-down/input).

Compared with “GATGATTGTTCTCCCAGCTGATGAATTTCGCATGTCGAGTAAACAAATTTTCCTAATCTTTCTGTTCAAGCGCCATCTAC”, “GATGATTGTTCTCCCAGCTGATGAATTAGTCACCTCGAGTAAACAAATTTTCCTAATCTTTCTGTTCAAGCGCCATCTAC” is lower in binding signal: 0.944 RPM ratio (pull-down/input) for the first, 0.877 RPM ratio (pull-down/input) for the second.

First: GATGATTGTTCTCCCAGCTGATGAATTCTGGGCTTCGAGTAAACAAATTTTCCTAATCTTTCTGTTCAAGCGCCATCTAC
Second: GATGATTGTTCTCCCAGCTGATGAATTGTATTAGTCGAGTAAACAAATTTTCCTAATCTTTCTGTTCAAGCGCCATCTAC
The binding signal of the first is lower: 0.843 RPM ratio (pull-down/input) for the first, 1.3 RPM ratio (pull-down/input) for the second.

Compared with “GATGATTGTTCTCCCAGCTGATGAATTAGTATTGTCGAGTAAACAAATTTTCCTAATCTTTCTGTTCAAGCGCCATCTAC”, “GATGATTGTTCTCCCAGCTGATGAATTAGTAATTTCGAGTAAACAAATTTTCCTAATCTTTCTGTTCAAGCGCCATCTAC” is lower in binding signal: 2.55 RPM ratio (pull-down/input) for the first, 1.07 RPM ratio (pull-down/input) for the second.

First: GATGATTGTTCTCCCAGCTGATGAATTAGTATTTTCGAGTAAACAAATTTTCCTAATCTTTCTGTTCAAGCGCCATCTAC
Second: GATGATTGTTCTCCCAGCTGATGAATTTAGTATTTCGAGTAAACAAATTTTCCTAATCTTTCTGTTCAAGCGCCATCTAC
The binding signal of the first is higher: 2.28 RPM ratio (pull-down/input) for the first, 1.24 RPM ratio (pull-down/input) for the second.

First: GATGATTGTTCTCCCAGCTGATGAATTAGTTCTGTCGAGTAAACAAATTTTCCTAATCTTTCTGTTCAAGCGCCATCTAC
Second: GATGATTGTTCTCCCAGCTGATGAATTAACATCGTCGAGTAAACAAATTTTCCTAATCTTTCTGTTCAAGCGCCATCTAC
The binding signal of the first is lower: 0.873 RPM ratio (pull-down/input) for the first, 0.998 RPM ratio (pull-down/input) for the second.

Going from “GATGATTGTTCTCCCAGCTGATGAATTAAAACATTCGAGTAAACAAATTTTCCTAATCTTTCTGTTCAAGCGCCATCTAC” to “GATGATTGTTCTCCCAGCTGATGAATTAGACGTATCGAGTAAACAAATTTTCCTAATCTTTCTGTTCAAGCGCCATCTAC”, the binding signal falls from 1.4 RPM ratio (pull-down/input) to 1.02 RPM ratio (pull-down/input).
